S2 tox = reduces viability in counter-screen for ATXN expression inhibitors; S2 cells (HEK-293 line with an ATXN2-luciferase reporter) viability, CellTiter-Fluor protease fluorescence, 24 h; Potency, µM (doses to about 56.7 µM), actives largely listed as cytotoxic; 0.49% of 400,000 active; further: nearly all actives have a fitted effect of over 40% in size
HepG2 tox = counter-screen for TGF-b inhibitors: cytotoxicity in HepG2 cells; AID 588856; Potency, µM (highest dose often 46.1 µM), actives largely listed as cytotoxic; HepG2 CAGA-GFP viability, ATP luminescence, 18 h; 0.76% of 410,000 active
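HepG2 CAGA-GFP cells (1000/well, DMEM with 1% FBS) received compound, then TGF-beta at 500 pg/mL final, and were incubated 18 hours at 37 degrees C. Viability was read by CellTiter-Glo luminescence. Media-only wells were set as complete cell-killing and DMSO as no toxicity.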
KB-V1 cytotox = KB-V1 MDR subline cytotoxicity. KB-V1 MDR cells viability, CellTiter-Glo, 72 h. 3.4% of 400,000 active. Potency, µM (series often up to 46.1 µM), hits mostly cytotoxic; further: nearly all actives have a fitted effect of over 60% in size
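Cytotoxicity toward P-gp-expressing KB-V1 cells was determined as loss of CellTiter-Glo luminescence after 72 h at 37 degrees C. Compounds were tested in quantitative HTS format across a concentration range, with curves fitted to normalized data.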
KB-3-1 cytotox = kills parental KB-3-1 adenocarcinoma cells; KB-3-1 viability, CellTiter-Glo ATP luminescence, 72 h; Potency, µM (top dose mostly 46.1 µM), most hits filed as cytotoxic; 1.4% of 400,000 active; further: nearly all actives have a fitted effect of over 60% in size
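Multi-concentration cytotoxicity screen in KB-3-1 cells grown in DMEM lacking phenol red with 10% FBS. After 72 h at 37 °C with compound, ATP-dependent luminescence was recorded.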
TGFb SMAD3 inh = blocks TGF-b signaling; 1.2% of 410,000 active; HepG2 CAGA-GFP TGF-b/SMAD3 reporter, GFP fluorescence, 18 h; TGF-beta stimulated, 500 pg/mL final; Potency, µM (doses to about 46.1 µM), usual class: inhibitors; further: nearly all actives have a fitted effect of over 65% in size
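Smad-responsive CAGA-GFP expression was quantified in HEPG2 cells exposed to compounds and 500 pg/mL final TGF-beta for 18 h at 37 degrees C; unstimulated wells defined full inhibition.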
ATXN2 expr inh = inhibitors of ATXN2 expression; Potency, µM (highest dose often 57 µM), usual class: inhibitors; 0.72% of 360,000 active; HEK-293 ATXN2-luciferase reporter, luminescence, 24 h; AID 1745845; further: nearly all actives have a fitted effect of over 55% in size
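qHTS (up to 57 uM final) was run with 24 h compound exposure of reporter cells at 37 °C. Each well was multiplexed: SteadyGlo luminescence measured ATXN2-luciferase expression after a fluorogenic Gly-Phe-AFC viability readout (25 uM final).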
Numbers stand for hits; i = inactive; ? = inconclusive; nt = no result shown. Rows were chosen to be rich in hits. Some 5.9% of all compounds tested hit in one or more screens of this group. The call rests on the fitted dose curve; in most records, active means well fitted curve in the direction sought with a large enough effect; inconclusive means small, poorly fitted or top-dose-only effect, or another doubt; inactive means no such curve, though single readings can be large; an effect the other way counts as inactive or inconclusive.

SMILES | S2 tox | HepG2 tox | KB-V1 cytotox | KB-3-1 cytotox | TGFb SMAD3 inh | ATXN2 expr inh
CN1c2ccccc2C(C)(C)C12C=Nc1c(ccc3ccccc13)O2 (centres undefined) | i | i | i | i | ? | i
CCN(CC)CCCNC(=O)Cc1csc2nc(-c3ccc(Cl)cc3)cn12 | ? | i | i | i | i | i
COc1cc(OC)cc(C(=O)N2CC(=O)Nc3ccccc32)c1 | ? | i | 2.31µM | ? | i | i
Cc1c(C(=S)Nc2ccccc2)cnn1-c1ccc([N+](=O)[O-])cc1 | ? | i | 18µM | ? | i | i
CC(=O)N1CCN(c2cc(N3CCc4ccccc4C3)c(F)cc2[N+](=O)[O-])CC1 | ? | i | 18µM | i | ? | ?
Clc1ccc2c(c1)Nc1ccccc1S2 | i | nt | nt | nt | nt | i
O[C@H]1C[C@H](c2ccc(Cl)cc2)N(CC2CCCCC2)C[C@@H]1n1cc(C2CC2)nn1 | 35µM | 16µM | ? | ? | ? | ?
C=C(C)COc1ccc(-c2nc(N)ncc2Oc2ccc(OC)cc2)c(O)c1 | i | 11µM | ? | i | ? | i
COc1ccc2c(c1)[nH]c1c(=O)n(CC3CCCO3)cnc12 (centres undefined) | i | i | 21µM | i | i | i
O=c1c2ccccc2sc2ccc(NCCCN3CCOCC3)cc12 | i | i | i | i | i | i
CC(=O)c1ccc(N2CCN(S(=O)(=O)c3ccc4c(c3)C(Cl)(Cl)C(=O)N4)CC2)cc1 | i | i | i | i | 22µM | i
Cc1cccc(OCCCn2c(CCNC(=O)C3CCCCC3)nc3ccccc32)c1 | nt | i | nt | nt | 22µM | nt
Cc1cccc(OCC(O)CNC(C)(C)C)c1C (centres undefined) | i | nt | nt | nt | nt | i
Cn1c(=O)c2cc(NC(=O)NCc3ccc(F)cc3)ccc2n1C/C=C/c1ccccc1 | i | i | i | ? | i | i
Cc1nn2c3c(cnc2c1-c1ccc(Cl)cc1)C(=O)CC(c1ccco1)C3 (centres undefined) | i | i | 5.8µM | i | i | i
CCCCCCc1cc2cc(C(=O)Nc3cccc(OC)c3)c(=O)oc2cc1O | i | i | 6.5µM | 7.3µM | i | i
CC(C)C[C@@H](CN1CCC[C@@H]1CN1C(=O)C(=O)NC[C@@H]1Cc1ccccc1)N1C[C@H](Cc2ccccc2)N(CC2CCCCCC2)C(=O)C1=O | ? | i | i | ? | ? | i
CCN(CC)CCOC(=O)C1(c2ccc(OC)c(OC)c2)CCCC1 | i | i | 20.6µM | i | i | i
CSc1ccccc1NC(=O)CSCc1ccc(Br)cc1 | i | i | 20.6µM | i | i | i
C=CCNC(=O)/C(=C/c1cn(-c2ccccc2)nc1-c1cccc([N+](=O)[O-])c1)NC(=O)c1ccccc1 | i | i | 16µM | i | ? | i
COc1cc(C(=O)OCC(=O)Nc2sccc2C(N)=O)cc(OC)c1OC | ? | i | ? | 16.4µM | i | ?
CC(C)(C)C(=O)Cn1c(=O)n(-c2ccc(Cl)cc2)c(=O)c2c3c(sc21)CCCC3 | ? | i | i | i | i | i
COC(=O)C(Cc1c[nH]c2ccccc12)NC(=O)COc1cccc(C)c1 (centres undefined) | nt | i | nt | nt | i | nt
CC(=O)NC(CC(=O)NNC(=O)C(C)Oc1ccccc1F)c1ccccc1 (centres undefined) | i | i | i | i | i | i
O=S(=O)(NCc1ccccc1)c1ccc(S(=O)(=O)NCC2CCCO2)cc1 (centres undefined) | i | i | i | ? | i | i
O=C(C[N+]12CCCc3cccc(c31)CCC2)c1ccc(Cl)c2ccccc12 | nt | i | i | i | i | nt
Cc1cc(C)c2nc(N3CCCN(C(=O)c4ccco4)CC3)c(C#N)cc2c1 | nt | i | i | i | i | nt
Cc1ccnc2ccc3ccccc3c12 | nt | i | i | 8.2µM | i | nt
